In the library only some 3% were active in any assay of this set; here they are far more common.
SENP6 block = SENP6 protease inhibition; Recombinant SENP6 catalytic domain, aminoluciferin luminescence; Q9GZR1; inhibition, % at 10 µM; hit rate 1.8% among 330,000;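 active = inhibition above about 50% at the single tested dose, limit read from the data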;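 note: plate controls were DMSO wells with enzyme for no effect and DMSO wells lacking enzyme for full effect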
SENP8 block-1 = blocks the human protease SENP8; hit rate 1.2% among 330,000; inhibition, % at 10 µM; purified SENP8, Z-RLRGG-aminoluciferin cleavage, luminescence; Q96LD8; in the data active = inhibition above about 50%
Target sequence (Q96LD8 whole entry, looked up): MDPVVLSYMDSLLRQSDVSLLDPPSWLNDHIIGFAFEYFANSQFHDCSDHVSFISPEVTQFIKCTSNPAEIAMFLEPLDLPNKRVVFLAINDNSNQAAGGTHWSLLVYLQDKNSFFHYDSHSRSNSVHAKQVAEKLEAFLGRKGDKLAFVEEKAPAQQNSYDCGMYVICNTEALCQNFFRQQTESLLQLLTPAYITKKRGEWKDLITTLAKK
PPC-1+TRAIL kill = compounds killing PPC-1 cancer cells with TRAIL present (potentiator screen, no TRAIL-free arm); PPC-1 cells + TRAIL, ATPLite viability luminescence; AID 1443; cell killing (% activity), % at 4 µM or 5 µM; hit rate 0.41% among 220,000;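 active = cell killing above 50% in the first pass at 4 µM, then a duplicate retest at 5 µM averaging 50% or more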;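 note: plate controls were cells with TRAIL plus DMSO for no effect and medium-only wells lacking cells for full effect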
SENP8 block-2 = blocks human SENP8 cleavage of Nedd8 substrate | recombinant SENP8, Nedd8 substrate fluorescence | inhibition, % at 20 µM | hit rate 0.64% among 360,000 | AID 602440; in the data active = inhibition mostly above about 40%, no sharp cut-off; inactive = mostly below about 27%
C8 TRAIL sens = caspase-8 TRAIL sensitization | NB7+C8 cells + TRAIL, ATPlite viability luminescence | inhibition (viability loss, TRAIL sensitization), % at 10 µM | hit rate 1% among 360,000 | AID 624354;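 active = compounds causing at least 50% loss of cell viability in the single-dose screen, relative to plate controls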
SENP7 inh = blocks the human protease SENP7; Q9BQF6; recombinant SENP7, Z-RLRGG-aminoluciferin luminescence, 40 min; inhibition, % at 5 µM; hit rate 1.5% among 330,000; AID 434973;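 active = inhibition above about 50% at the single test dose, limit read from the data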;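 note: plate controls were DMSO with enzyme for no effect and no enzyme buffer wells for full effect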
Target sequence (Q9BQF6 706-1050 limits assumed): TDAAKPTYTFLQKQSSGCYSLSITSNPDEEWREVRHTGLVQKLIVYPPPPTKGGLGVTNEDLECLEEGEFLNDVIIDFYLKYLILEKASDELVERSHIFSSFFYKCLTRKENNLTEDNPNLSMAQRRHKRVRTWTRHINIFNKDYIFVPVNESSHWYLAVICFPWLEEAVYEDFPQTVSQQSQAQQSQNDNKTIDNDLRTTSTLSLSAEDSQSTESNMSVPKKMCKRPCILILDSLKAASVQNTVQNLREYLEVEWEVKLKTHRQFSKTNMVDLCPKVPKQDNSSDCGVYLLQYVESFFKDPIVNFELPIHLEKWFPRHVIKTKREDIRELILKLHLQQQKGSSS
The depositor's hits bear a star; i = inactive; nt = no result given.

SMILES	SENP6 block	SENP8 block-1	PPC-1+TRAIL kill	SENP8 block-2	C8 TRAIL sens	SENP7 inh
O=C(O)c1cc(NN=Nc2cccc([N+](=O)[O-])c2)cc([N+](=O)[O-])c1	77*	57*	10	16	4	20
O=C(c1ccc2c3n(nc2c1)-c1ccc(Cl)cc1CO3)N1CCOCC1	12	4	30	-23	26	-9
COC(=O)c1ccccc1NC(=O)CSc1nnc(-c2ccc(C)cc2)o1	nt	nt	11	nt	nt	nt
COc1ccc(OC)c(CNS(=O)(=O)c2c(C)nc3scc(C)n3c2=O)c1	-4	-9	nt	-11	1	-1
Cc1nc(NC(=S)NC(=O)c2ccccc2)sc1C	6	-20	19	31	63*	16
CCOc1ccc(S(=O)(=O)N2CCCC(C(=O)NCC3CCCO3)C2)cc1 (centres undefined)	-5	-2	nt	4	-17	-11
C=C1C(=O)OC2C=C(CO)C3OC3C3OC3(C)CC(OC(=O)/C(=C/C)COC(C)=O)C12 (centres undefined)	nt	nt	nt	6	63*	nt
Nc1ccn([C@@H]2O[C@H](CNCc3cccc(OC4CCCC4)c3)[C@@H](O)[C@H]2O)c(=O)n1	nt	nt	nt	4	4	nt
Cc1cc(C)cc(C(=O)Nc2ccc(N3CCN(S(C)(=O)=O)CC3)cc2)c1	-20	-5	4	2	-5	1
CN(C)c1ccc(S(=O)(=O)N2CCC(Cc3ccccc3)CC2)cn1	-4	1	nt	-30	-3	0
CCc1cc(C(=O)NNC(=S)NCc2ccccc2)cs1	1	4	15	17	11	4
O=C(NCCS(=O)(=O)N1CCN(c2ccccc2)CC1)C1CCCCC1	nt	nt	nt	12	-13	nt
CCOC(=O)CNC(=O)CSc1nc(-c2ccc(OC)cc2)ns1	9	-9	21	18	54*	4
C#CCSc1nnc(-c2cc3c(C(F)(F)F)nn(C)c3s2)n1C	-9	-8	-6	-3	89*	-6
O=C(Cc1ccc(Br)cc1)OCC(=O)N1CCc2ccccc2C1	-6	-6	35	20	-3	5
COc1cc(/C=C2\C(=O)N(c3ccccc3)N=C2C)ccc1Oc1ccc([N+](=O)[O-])cc1[N+](=O)[O-]	nt	nt	-3	58*	10	nt
O=C(O)CCCCCNS(=O)(=O)c1ccc(Cl)cc1	11	8	9	12	-3	-5
C=CCn1c(C)cc(C2=NNC(=Nc3ccc(C)cc3)SC2)c1C	-18	-1	-5	-26	21	11
Oc1ccccc1CNc1cccc2cccnc12	91*	79*	-2	22	18	66*
CC(=O)n1cc(N(C(=O)CCl)c2ccc([N+](=O)[O-])cc2)c2ccccc21	-3	6	8	19	72*	3
Cn1cnc([N+](=O)[O-])c1Sc1nc(N)nc2c1ncn2C1OC(CO)C(O)C1O (centres undefined)	nt	nt	nt	14	71*	nt
Cc1cccc(NC2=C(NCCO)C(=O)c3ccccc3C2=O)c1	15	7	-5	17	6	-1
COc1ccccc1N1CCN(C(=O)[C@@H]2CCCN2C2=NS(=O)(=O)c3ccccc32)CC1	nt	nt	nt	16	-35	nt
CC1(OC(=O)c2cccs2)C(=O)C=C2C=C3CCCN3C=C2C1=O (centres undefined)	-21	-3	8	59*	-3	9
Cc1cc(-c2nnc(CSc3nnc(NC(=O)c4ccc(C(C)(C)C)cc4)s3)o2)ccc1[N+](=O)[O-]	2	5	38	20	51*	10
SMILES	SENP6 block	SENP8 block-1	PPC-1+TRAIL kill	SENP8 block-2	C8 TRAIL sens	SENP7 inh
COc1ccc(/C=C2/SC(=S)N(CCC(=O)N3CCN(C)CC3)C2=O)cc1	-8	-20	nt	37*	1	-14
CC(=O)OC1(C)C=Cc2ccccc2C1=NS(=O)(=O)c1ccccc1 (centres undefined)	nt	nt	nt	-91	6	nt
COc1cc([N+](=O)[O-])cc(/C=N/NC(=O)C(C)Nc2ccccc2C)c1O (centres undefined)	3	1	12	41*	9	-8
O=c1nc(Nc2ccccc2)oc2ccccc12	16	1	13	-4	1	47
CC(C)Cc1nc2sc3c(c2c(=O)n1N)CC(C(C)C)OC3 (centres undefined)	-8	3	-4	4	16	8
Cc1cnc(C(=O)OCC(=O)NC2CCCCCCC2)cn1	-5	0	12	16	1	5
CCCCCCCCC(c1nc2ccccc2[nH]1)N1CCN=C1c1cc2ccccc2[nH]1 (centres undefined)	nt	nt	nt	-3	87*	nt
COc1ccc(C2/C(=C(/O)c3ccc(Br)cc3)C(=O)C(=O)N2C)cc1 (centres undefined)	5	16	nt	-4	-10	3
CCCOC(=O)CCCN1C(=O)/C(=C2\SC(=S)N(CCCC(=O)OCCC)C2=O)SC1=S	-3	3	1	38*	33	-11
C[C@@H]1Cc2c(O)c(O)cc(O)c2C(=O)O1	-2	3	-1	44*	-6	1
Cc1ccc2c(c1)C(=NC1CCCCC1)c1cc3ccccc3nc1-2	nt	nt	14	14	64*	nt
CS(=O)(=O)c1sc(C#N)c2c1C(=O)CC(c1ccccc1)C2 (centres undefined)	10	1	4	6	73*	0
O=c1nc(Nc2cccc(Cl)c2)oc2cc(Cl)oc(=O)c12	95*	95*	0	-17	2	-6
COc1ccc(-n2nnc3c(=O)n(CC(=O)Nc4cc(C)on4)cnc32)cc1OC	-14	-9	1	-44	2	-10
Cc1ccc(C(=O)O/N=C(\N)c2cccc([N+](=O)[O-])c2)cc1	44	12	20	14	56*	49
O=[N+]([O-])c1cccc(-c2ccc(C(=S)N3CCN(c4ccccc4)CC3)o2)c1	-5	-4	-10	32*	-14	-5
Cc1scc(C(=O)N/N=C/c2ccsc2)c1C	1	-14	54*	6	62*	-8
O=c1oc2ccccc2c(NC(c2ccccc2)c2ccccc2)c1[N+](=O)[O-]	-20	-11	-4	13	-3	-11
O=C(Cc1ccc([N+](=O)[O-])cc1)N1N=C(C2CC2)CC1(O)C(F)(F)F (centres undefined)	-39	-3	nt	10	-3	-3
CC1CCC/C(=C\Nc2ccc(O)cc2)C1=O (centres undefined)	14	-11	11	8	-16	15
CC(C)(C)C(=O)Nc1ccc(NC(=O)c2ccco2)nc1	1	-6	nt	8	95*	3
CCOC(=O)N1CCC(Nc2c(OCC)c(=O)c2=O)CC1	0	-8	52*	12	4	7
Cc1cccc(C(=O)N/N=C/c2ccc(OC3CSC3)cc2)c1	-35	-9	-3	-1	-1	0
COc1ccc(S(=O)(=O)N2CCN(Cc3cccc(F)c3)CC2)cc1	-8	-10	nt	7	-9	10
O=C(CSc1nnc(-c2ccc(Br)cc2)o1)Nc1cccc(C(=O)O)c1	-12	-1	nt	-1	63*	-13
O=C(N/N=C/c1ccc2cccnc2c1)c1ccco1	-2	-8	34	7	61*	13
